Test results as given in PubChem BioAssay (NCI).
This is part of a sample that, as a whole, favours compounds with a hit. Of some 79,000 tested, about 15% had one in any assay. A number with no mark means an inactive call. Activity calls are given as the source filed them. Cut-off read from the data, not from the text of the source: active = growth inhibition above about 70%; inactive = the rest.

Experiments:
[1] = NCI Yeast Anticancer Drug Screen. Data for the rad50 strain (AID 155);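 note: 0% = growth of vehicle-only cultures of the same strain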; conditions: S. cerevisiae rad50 strain growth inhibition, stronger effect = higher value
How it was run: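 Yeast carrying a defined DNA repair defect were exposed to test compounds, and growth was compared with vehicle-treated controls to give percent inhibition.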

[2] = NCI Yeast Anticancer Drug Screen. Data for the mec2-1 strain (AID 157); conditions: S. cerevisiae mec2-1 strain, stronger effect = higher value
How it was run: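 Readout is yeast growth inhibition, normalised to vehicle-treated controls, in the mec2-1 strain exposed to compound.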

[3] = NCI Yeast Anticancer Drug Screen. Data for the sgs1 mgt1 strain (AID 161);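 note: 0% = growth of cultures given vehicle only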; conditions: S. cerevisiae sgs1 mgt1 strain, stronger effect = higher value
How it was run: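 This yeast growth screen uses a strain with defined DNA-repair lesions; compound-treated growth is compared with vehicle-treated growth.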

[4] = NCI Yeast Anticancer Drug Screen. Data for the cln2 rad14 strain (AID 165);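 note: 0% = growth equal to vehicle treated cultures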; conditions: S. cerevisiae cln2 rad14 strain, stronger effect = higher value
How it was run: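 Relative to vehicle controls, growth inhibition of compound-treated cln2 rad14 yeast was recorded.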

[5] = NCI Yeast Anticancer Drug Screen. Data for the bub3 strain (AID 167); conditions: S. cerevisiae bub3 mutant strain, stronger effect = higher value
How it was run: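 Compounds were applied to a genetically altered yeast strain carrying a cell-cycle control defect. Growth inhibition was scored against vehicle-treated controls.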

[6] = NCI Yeast Anticancer Drug Screen. Data for the mlh1 rad18 strain (AID 175); conditions: S. cerevisiae mlh1 rad18 strain growth inhibition, stronger effect = higher value
How it was run: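 Test agents were incubated with a yeast strain of defined genotype (DNA damage repair defect). Inhibition of growth was derived by comparison with vehicle-exposed cultures.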

[7] = at 5.0 µM (retest, dose inferred, filed as 0.5)
[8] = at 50.0 µM (retest, dose inferred, filed as 5.0)

Compound	growth inhibition [1, 7]	growth inhibition [1, 8]	growth inhibition ([1]; at 50.0 µM)	growth inhibition [2, 7]	growth inhibition [2, 8]	growth inhibition ([2]; at 50.0 µM)	growth inhibition [3, 7]	growth inhibition [3, 8]	growth inhibition ([3]; at 50.0 µM)	growth inhibition [4, 7]	growth inhibition [4, 8]	growth inhibition ([4]; at 50.0 µM)	growth inhibition [5, 7]	growth inhibition [5, 8]	growth inhibition ([5]; at 50.0 µM)	growth inhibition [6, 7]	growth inhibition [6, 8]	growth inhibition ([6]; at 50.0 µM)
CCc1cccc(CC)c1NC(=S)N/C=C(\C#N)C(=O)c1ccc2ccccc2c1	7%	14%	44.8%	-2%	6%	38.5%	0%	13%	61.4%	-23%	5%	6.85%	3%	7%	59.1%	-2%	5%	67.2%
COc1ccccc1NC(c1ccccc1)c1ccc2cccnc2c1O (configuration not stated)	2%	50%	81.2% (active)	3%	60%	49.2%	7%	45%	73.2% (active)	-7%	-1%	15.2%	-5%	18%	2.9%	-23%	44%	75% (active)
Nc1cccc2c(O)cccc12	-1%	21%	21.6%	3%	18%	9.3%	-1%	15%	20.8%	2%	12%	44.2%	2%	15%	8.55%	-2%	28%	50.2%
CC(=O)OCc1cc2ccccc2nc1C(Br)(Br)Br	-11%	95% (active)	96% (active)	-6%	95% (active)	95.8% (active)	39%	99% (active)	97.5% (active)	-4%	96% (active)	96.7% (active)	62%	99% (active)	95.2% (active)	39%	96% (active)	96.7% (active)
COc1ccc2c(c1)CCCN2CCCCCCCCCCN1CCCCC1	13%	38%	71.3% (active)	7%	34%	56.9%	36%	73% (active)	80.8% (active)	28%	28%	71.2% (active)	35%	60%	59.8%	25%	25%	61.4%
CCCCCCCCS(=O)(=O)Nc1ccccc1	11%	98% (active)	99.3% (active)	0%	99% (active)	99.2% (active)	6%	99% (active)	99.3% (active)	4%	99% (active)	99.4% (active)	4%	99% (active)	99.1% (active)	-5%	61%	99.1% (active)
O=C(CNC(=O)OCc1ccccc1)NNc1ccccc1Cl	95% (active)	98% (active)	98.7% (active)	94% (active)	99% (active)	98.5% (active)	98% (active)	99% (active)	97.1% (active)	97% (active)	98% (active)	98.7% (active)	98% (active)	96% (active)	99.2% (active)	98% (active)	99% (active)	99.3% (active)
Cc1ccc(Cl)cc1NC(=O)N(C)CCOC(=O)Nc1cccc(Cl)c1	32%	95% (active)	88.7% (active)	31%	97% (active)	91% (active)	41%	97% (active)	92.9% (active)	22%	97% (active)	90% (active)	23%	94% (active)	92.3% (active)	41%	98% (active)	90.5% (active)
COc1ccc2c(C)cc(N/N=C/c3cccc(C)n3)nc2c1	-1%	4%	75.1% (active)	-2%	8%	31.2%	4%	28%	97.4% (active)	5%	5%	19.1%	-4%	-4%	22.2%	-5%	19%	28.8%
CCCCC(/C=N\NC(=O)c1ccc[n+](C)c1)=C/c1ccccc1	18%	1%	88.3% (active)	1%	-3%	95.4% (active)	-6%	-3%	88.7% (active)	-2%	-5%	18.5%	-4%	-7%	94.5% (active)	-1%	16%	90.6% (active)
CCCc1cc(-c2ccc(O)c(CCC)c2)ccc1O	92% (active)	99% (active)	99.6% (active)	98% (active)	99% (active)	99.7% (active)	90% (active)	99% (active)	99.5% (active)	96% (active)	99% (active)	99.3% (active)	99% (active)	100% (active)	99.7% (active)	96% (active)	99% (active)	99.2% (active)
CC1OC(c2ccc3c(c2)OCO3)OC1C (configuration not stated)	1%	0%	-21.6%	-4%	-7%	20.1%	-4%	-5%	24.6%	0%	-2%	70.7% (active)	-8%	-23%	25%	2%	0%	64.7%
CCOc1c(N=Nc2ccc(OC)cc2)c(-c2ccccc2)nn1C(N)=S	4%	36%	12.3%	-2%	34%	38%	10%	73% (active)	25.8%	6%	9%	3.1%	3%	71% (active)	70.2% (active)	0%	27%	23.9%
[Cl][Sn]([CH2][CH2][Sn]([Cl])([c]1ccccc1)[c]1ccccc1)([c]1ccccc1)[c]1ccccc1	99% (active)	98% (active)	94.5% (active)	99% (active)	97% (active)	92.2% (active)	99% (active)	97% (active)	95.2% (active)	97% (active)	96% (active)	87.5% (active)	96% (active)	98% (active)	90.9% (active)	99% (active)	98% (active)	94.2% (active)
S=C(Nc1cc(Cl)cc(Cl)c1)SCc1ccccc1	33%	78% (active)	99.1% (active)	25%	54%	99.5% (active)	30%	74% (active)	99.2% (active)	-9%	48%	98.7% (active)	4%	68%	99.2% (active)	31%	82% (active)	99.3% (active)
Cn1c(-c2ccccc2)c(CCNC(=O)C2CCC2)c2ccccc21	18%	18%	81.2% (active)	14%	14%	86% (active)	12%	12%	79.2% (active)	7%	7%	77.3% (active)	11%	11%	79.2% (active)	18%	18%	75.2% (active)
CCOc1cnn(-c2ccccc2)c(=O)c1SCc1ccc(Cl)c(Cl)c1	-4%	27%	37.5%	-3%	56%	8.95%	2%	73% (active)	65.8%	-11%	44%	53.1%	4%	82% (active)	40.3%	-4%	56%	32.4%
N#Cc1c(N)nc2c(N=Nc3ccccc3)c(N)nn2c1Nc1ccccc1	-2%	38%	51.5%	-2%	39%	16.4%	19%	85% (active)	79.2% (active)	1%	5%	16.4%	-5%	31%	-30.6%	-4%	55%	76.1% (active)
NCCCNCc1c2ccccc2c(CNCCCN)c2ccccc12	6%	6%	10.7%	-7%	-7%	43.4%	1%	1%	58.9%	24%	24%	56.1%	15%	15%	33.8%	4%	4%	74.5% (active)
